Drawing on PubChem BioAssay (EPA / NIEHS), this text covers outcome and AC50 for 40 compounds.

What is called AC50 is the concentration giving half of the maximal activity seen.

SMILES strings stand for the structures. Calls of active or inactive are those of the source. The calls were made as follows: active = hit-call score of the fitted dose curve at least 0.9, where 1 is the maximum; inactive = score below 0.9.

Read-out in the assay: CYP4A11 (gene 1579)
Description: LTEA_HepaRG_CYP4A11: Life Technologies and Expression Analysis (LTEA) Assay for CYP4A11 using HepaRG (AID 2283486). The following applies: mRNA level, 48 h; actives raise or lower the signal. On the procedure:
LTEA_HepaRG is a cell based, multiplexed-readout assay that uses HepaRG, a human liver cell line, with measurements taken at 48 hours after chemical dosing on a 96-well plate.LTEA_HepaRG_CYP4A11 is one of 102 assay component(s) measured in the LTEA HepaRG cell culture assay. It is a marker of NR mediated metabolism.Data from the assay component LTEA_HepaRG_CYP4A11 was analyzed into 1 endpoint. This assay endpoint, LTEA_HepaRG_CYP4A11, was analyzed with bidirectional fitting relative to DMSO as the negative control and baseline of activity. Using a type of inducible reporter, measures of mRNA induction for gain or loss-of-signal activity can be used to understand regulation of transcription factor activity. To generalize the intended target to other relatable targets, this assay endpoint is annotated to the cyp intended target family, where the subfamily is xenobiotic metabolism.
A total of 1060 chemcials from the ToxCast library were tested in eight-point concentration-response experiments. Cell culture and cytotoxicity assays were conducted at Thermo Fisher Scientific's Custom Services facility (Madison, WI). A single lot of human HepaRG cells (Thermo Fisher Scientific, Frederick, MD) was used for the cell culture experiments. 96-well format collagen type I coated plates of human HepaRG cells were prepared using established methods. Briefly, cryopreserved HepaRG cells were thawed, plated at a density of approximately 100,000 cells/well in HepaRG Thaw, Plate, and General Purpose media (HPRG770, Thermo Fisher Scientific), and incubated for 48 hours. 0.5% DMSO was selected as vehicle control to balance the requisite need of DMSO in HepaRG cultures to maintain differentiation (for example, baseline metabolism, proportions of hepatocytes vs. cholangiocytes), while enabling further hepatic receptor pathway activation (for example, PXR and CAR) in response to chemical exposure. 48 hours after plating, the culture medium was replaced with HepaRG Serum-Free Incudtion Media. Cells were exposed to each test chemical in duplicate and maintained in CO2 incubators for another 48 hours. Chemical plates were thawed to room temperature and 200x concentrations of treatment groups were prepared. 8-point conentration-reponse curves were made with the highest exposure at 100 uM, followed by half-log dilutions, all in 0.5% DMSO. Each test plate contained variouse controls, induction positive controls (1mM phenobarbital), cytotoxicity positive controls ([…] aflatoxin B1), vehicle controls (0.5% DMSO), and total lysis controls (0.5% DMSO). Cell morphology images were taken using an Essen IncuCyte FLR automated microscope, with six 96-well plates imaged in about 24 minutes. Images were captured and exported and JPEG files. Spent culture media was transfered to black-well plates for the LDH assay, and remaining media was sorted at -80 C for later use. Cells were treated with RLT buffer and frozen until shipped for gene expression analysis. Total RNA was isolated from the cell suspension in 75 uL of Buffer RLT (Qiagen, Germantown, MD 20874) by Quintiles/Expression Analysis (Durham, NC) using a custom isolation procedure. Total RNA from each plate well was transferred to a preamplification plate. Fluidigm's 96.96 Dynamic ArrayTM (Fluidigm, Amsterdam, the Netherlands) technology was used for gene expression analyses by quantitative reverse transcription polymerase chain reaction (qRT-PCR, performed by Quintiles/Expression Analysis, Durham, NC)89. Standard TaqManTM Assays (Applied Biosystems/ThermoFisher Scientific, Foster City, CA) were used to assess the expression of 93 genes selected based on their selectivity and sensitivity to important hepatic receptors known to be modulated by environmental chemicals; importance in human hepatocyte functionality; and hepatotoxicity. […]
Consider `CC(C)N1C(=O)c2ccccc2NS1(=O)=O`, for which the outcome was inactive.

For the compound `OC(c1ccc(Cl)cc1)(c1ccc(Cl)cc1)C(Cl)(Cl)Cl`, the AC50 is 65.4 µM (active).

As for `COc1ccc(-c2ccccc2)cc1NNC(=O)OC(C)C`, the compound was called inactive.

Take `Clc1nc(Cl)nc(Nc2ccccc2Cl)n1`: the call was inactive.

On to `CCCC(=NOCC)C1=C(O)CC(CC(C)SCC)CC1=O` (stereo not given), for which the compound was called inactive.

Turning to `C=C(C)CN(CC)c1c([N+](=O)[O-])cc(C(F)(F)F)cc1[N+](=O)[O-]`, the compound was called inactive.

Turning to `COc1cc(OC)nc(NC(=O)NS(=O)(=O)c2ncccc2OCC(F)(F)F)n1`, the call was inactive.

With `CCCCC(C#N)(Cn1cncn1)c1ccc(Cl)cc1` (stereo not given), the AC50 was 41.5 µM (active).

As to `COC(=O)NS(=O)(=O)c1ccc(N)cc1`, the outcome was inactive.

With `Nc1c(Cl)c(Cl)nc(C(=O)O)c1Cl`, the compound was classed as inactive.

Regarding `CS(=O)(=O)c1cc(C(F)(F)F)ccc1C(=O)c1cnoc1C1CC1`, the compound was called inactive.

Take `CCOC(=O)C(C)OC(=O)c1cc(Oc2ccc(C(F)(F)F)cc2Cl)ccc1[N+](=O)[O-]` (stereo not given): the half-maximal activity concentration (AC50) was 0.598 µM (active).

Regarding `N#Cc1c[nH]cc1-c1cccc2c1OC(F)(F)O2`, the AC50 is 85.2 µM (active).

Take `C=CCOC(=O)C(C)(C)OC(=O)c1cc(-n2c(=O)cc(C(F)(F)F)n(C)c2=O)ccc1Cl`: the call was inactive.

`COP(=S)(OC)SCn1nnc2ccccc2c1=O`: the call was inactive.

With `COC(=O)c1c(C(F)F)nc(C(F)(F)F)c(C2=NCCS2)c1CC(C)C`, the compound was called inactive.

With `Cc1nc(N(C)C)nc(OC(=O)N(C)C)c1C`, the outcome was inactive.

`Cc1cc(C)nc(Nc2ccccc2)n1`: the AC50 was 50 µM (active).

`N#Cc1c(Cl)cccc1Cl`: the result was inactive.

For the compound `CC(C)Oc1cccc(NC(=O)c2ccccc2C(F)(F)F)c1`, the result was inactive.

For `CCCCOCN(C(=O)CCl)c1c(CC)cccc1CC`, the AC50 was 50 µM (active).

Regarding `CCNP(=S)(OC)O/C(C)=C/C(=O)OC(C)C` (stereo not given), the AC50 was 68.4 µM (active).

Turning to `CCOP(=O)(OCC)Oc1nc(Cl)c(Cl)cc1Cl`, the AC50 was 77.4 µM (active).

With `O=c1n(Cl)c(=O)n(Cl)c(=O)n1Cl`, the compound was classed as inactive.

`CCSC(=O)N1CCCCCC1`: the result was inactive.

Consider `CC(C)(C)C(=O)C(Oc1ccc(Cl)cc1)n1cncn1` (stereo not given), for which the AC50 is 50 µM (active).

For `COCC(C)N(C(=O)CCl)c1c(C)csc1C` (stereo not given), the call was inactive.

Take `CC1(C)CON(Cc2ccccc2Cl)C1=O`: the call was inactive.

Regarding `CCCCC(O)(Cn1cncn1)c1ccc(Cl)cc1Cl` (stereo not given), the AC50 is 59 µM (active).

Turning to `O=C(O)c1c(Cl)ccc2cc(Cl)cnc12`, the outcome was inactive.

With `CC(C)C1(C)N=C(c2ncccc2C(=O)O)NC1=O` (stereo not given), the call was inactive.

In the case of `CN/C(=N\[N+](=O)[O-])NCc1cnc(Cl)s1`, the compound was classed as inactive.

`O=P(O)(O)CCCl`: the compound was called inactive.

As to `COC(=O)N(C(=O)N1CO[C@@]2(C(=O)OC)Cc3cc(Cl)ccc3C2=N1)c1ccc(OC(F)(F)F)cc1`, the AC50 was 25.6 µM (active).

Regarding `CCN(CC)C(=O)C(C)Oc1cccc2ccccc12` (stereo not given), the AC50 was 79.1 µM (active).

Take `COP(=O)(OC)O/C(C)=C/C(=O)N(C)C`: the compound was classed as inactive.

For the compound `CCNC(=O)NC(=O)C(C#N)=NOC`, the compound was called inactive.

For the compound `CC1(C)CCC(=Cc2ccc(Cl)cc2)C1(O)Cn1cncn1` (stereo not given), the AC50 was 27.8 µM (active).

In the case of `CC(C)=CC1C(C(=O)OCc2coc(Cc3ccccc3)c2)C1(C)C` (stereo not given), the AC50 was 50 µM (active).

`COc1cc(Cl)c(OC)cc1Cl`: the call was inactive.
